# Reference: PubChem BioAssay (NCATS)
# Results filed as inconclusive are left out. Where a call stands in place of a potency, no number is given. Calls of active or inactive are those of the source. Unless noted, the call rests on the fitted dose curve; in most records, active means well fitted curve in the direction sought with a large enough effect; inconclusive means small, poorly fitted or top-dose-only effect, or another doubt; inactive means no such curve, though single readings can be large; an effect the other way counts as inactive or inconclusive.
# What was measured:
# [1] = Primary qHTS for inhibitors of nuclear receptor binding SET domain protein 2 (NSD2) in an isogenic RCH-ACV NSD2 p.E1099K mutant (9B) (AID 1645876); further: nearly all actives have a fitted effect of over 70% in size; further: potency means the concentration at half of the fitted maximal effect
# [2] = Primary qHTS for inhibitors of nuclear receptor binding SET domain protein 2 (NSD2) in an RCH-ACV wild type WT cells (2C) (AID 1645877); further: nearly all actives have a fitted effect of over 70% in size; further: potency means the concentration at half of the fitted maximal effect
# [3] = target: Phospholipid hydroperoxide glutathione peroxidase GPX4 (Homo sapiens) (UniProt P36969); test: Primary qHTS Assay for Inhibitors of Recombinant Selenoprotein Glutathione Peroxidase 4 (GPX4) (AID 1845192); further: nearly all actives have a fitted effect of over 65% in size; further: potency means the concentration at half of the fitted maximal effect
# Chain of Phospholipid hydroperoxide glutathione peroxidase GPX4 (Homo sapiens) (P36969 whole entry, looked up): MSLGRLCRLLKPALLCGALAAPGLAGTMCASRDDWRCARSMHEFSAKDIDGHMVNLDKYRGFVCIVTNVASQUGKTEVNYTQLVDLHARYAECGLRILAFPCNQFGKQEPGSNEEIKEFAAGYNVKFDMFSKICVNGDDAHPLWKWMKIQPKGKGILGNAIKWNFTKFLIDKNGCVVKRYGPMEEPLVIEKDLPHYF
# Summary of the method: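 GR-coupled readout: 100 nM GR, 1 mM GSH, 0.5 mM NADPH; NADPH fluorescence (ex 340/em 450 nm) read at t=0 and after 15 min RT. GPX4 200 nM, preincubated 30 min with compound; substrate 0.5 mM CHP.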
# [4] = target: Luciferin 4-monooxygenase (Photinus pyralis) (UniProt P08659); test: Primary firefly luciferase (FLuc) qHTS assay for identification of artifact compounds. (AID 1845220); further: nearly all actives have a fitted effect of over 60% in size; further: potency means the concentration at half of the fitted maximal effect
# Summary of the method: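 In this counter-screen for luciferase artifacts, test compounds met substrate (10 uM each luciferin and ATP) before 10 nM enzyme started the reaction. Light output was measured 5 min later.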
# [5] = Primary fluorescence-based thiol-reactive (MSTI) qHTS assay for identification of artifact compounds. (AID 1845221); further: nearly all actives have a fitted effect of over 65% in size; further: potency means the concentration at half of the fitted maximal effect
# Summary of the method: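 MSTI probe at 4 uM final in 2% DMSO/PBS pH 7.4; compounds, 1 h at room temperature in dark. Fluorescence Ex/Em 525/598 nm, normalised to Acetyl-MSTI and MSTI, fitted to 4-parameter Hill.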
# [6] = test system: Nanoluciferase (engineered Oplophorus gracilirostris luciferase); test: Primary Nanoluciferase (NLuc) qHTS assay for identification of artifact compounds. (AID 1845222);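 further: NLuc secreted into diluted conditioned medium of S16 cells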
# Summary of the method: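 Using secreted nanoluciferase in S16 culture medium (0.22 um filtered, 1:55 dilution), compounds were preincubated 15 min at RT. Signal was generated with Nano-Glo reagent (1:100) over 5 min.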
# [7] = target: Glutathione peroxidase 1 (Homo sapiens) (UniProt P07203); test: Primary qHTS Assay for Inhibitors of Recombinant Selenoprotein Glutathione Peroxidase 1 (GPX1) (AID 1845191); further: nearly all actives have a fitted effect of over 65% in size; further: potency means the concentration at half of the fitted maximal effect
# Chain of Glutathione peroxidase 1 (Homo sapiens) (P07203 whole entry, looked up): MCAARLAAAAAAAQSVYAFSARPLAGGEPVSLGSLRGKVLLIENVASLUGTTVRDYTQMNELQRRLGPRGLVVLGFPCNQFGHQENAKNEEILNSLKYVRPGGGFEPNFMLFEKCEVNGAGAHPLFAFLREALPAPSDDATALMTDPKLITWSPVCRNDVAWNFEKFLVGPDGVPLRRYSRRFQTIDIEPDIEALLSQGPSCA
# Summary of the method: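 Recombinant GPX1 (10 nM final) was preincubated with compound for 30 min at room temperature, then reacted with 1 mM GSH, 0.5 mM CHP, 0.5 mM NADPH and 100 nM glutathione reductase; NADPH fluorescence (340/450 nm) was read at 0 and 15 min.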
# [8] = target: Rap guanine nucleotide exchange factor 3 (Homo sapiens) (UniProt O95398); test: Confirmatory qHTS for agonist of cAMP-regulated guanine nucleotide exchange factor 3 (EPAC1) (AID 1645881);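 further: EPAC1 catalysed release of BODIPY-GDP from Rap1B seen as fluorescence loss; nearly all actives have a fitted effect of over 75% in size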
# Chain of Rap guanine nucleotide exchange factor 3 (Homo sapiens) (O95398 whole entry, looked up): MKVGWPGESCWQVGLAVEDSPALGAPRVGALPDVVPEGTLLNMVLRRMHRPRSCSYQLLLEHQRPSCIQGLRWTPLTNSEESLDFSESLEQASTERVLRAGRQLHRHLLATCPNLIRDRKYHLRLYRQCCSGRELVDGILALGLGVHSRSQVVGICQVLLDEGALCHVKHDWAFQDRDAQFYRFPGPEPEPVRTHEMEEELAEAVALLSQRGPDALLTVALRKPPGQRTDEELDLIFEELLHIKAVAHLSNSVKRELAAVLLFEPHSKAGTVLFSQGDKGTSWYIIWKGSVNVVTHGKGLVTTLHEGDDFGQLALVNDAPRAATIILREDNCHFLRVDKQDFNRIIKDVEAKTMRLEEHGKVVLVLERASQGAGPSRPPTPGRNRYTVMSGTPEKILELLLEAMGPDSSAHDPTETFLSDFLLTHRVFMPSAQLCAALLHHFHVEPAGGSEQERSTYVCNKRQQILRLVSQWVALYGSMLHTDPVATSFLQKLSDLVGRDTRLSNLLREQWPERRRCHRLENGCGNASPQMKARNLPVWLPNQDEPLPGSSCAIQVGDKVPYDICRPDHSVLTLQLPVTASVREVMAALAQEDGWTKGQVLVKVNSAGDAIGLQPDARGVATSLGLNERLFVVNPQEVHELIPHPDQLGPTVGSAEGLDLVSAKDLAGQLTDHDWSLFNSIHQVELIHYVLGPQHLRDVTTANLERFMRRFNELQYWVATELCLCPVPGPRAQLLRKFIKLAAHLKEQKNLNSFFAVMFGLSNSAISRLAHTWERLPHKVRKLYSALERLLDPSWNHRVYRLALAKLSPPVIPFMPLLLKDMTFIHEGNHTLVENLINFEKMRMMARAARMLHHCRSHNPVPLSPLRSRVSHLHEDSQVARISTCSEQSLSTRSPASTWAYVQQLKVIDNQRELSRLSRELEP
# [9] = target: Rap guanine nucleotide exchange factor 4 (Homo sapiens) (UniProt Q8WZA2); test: Confirmatory qHTS for agonist of cAMP-regulated guanine nucleotide exchange factor 4 (EPAC2) (AID 1645884);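 further: nucleotide exchange releases bodipy-GDP from Rap1 and this lowers its fluorescence; nearly all actives have a fitted effect of over 65% in size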
# Chain of Rap guanine nucleotide exchange factor 4 (Homo sapiens) (Q8WZA2 whole entry, looked up): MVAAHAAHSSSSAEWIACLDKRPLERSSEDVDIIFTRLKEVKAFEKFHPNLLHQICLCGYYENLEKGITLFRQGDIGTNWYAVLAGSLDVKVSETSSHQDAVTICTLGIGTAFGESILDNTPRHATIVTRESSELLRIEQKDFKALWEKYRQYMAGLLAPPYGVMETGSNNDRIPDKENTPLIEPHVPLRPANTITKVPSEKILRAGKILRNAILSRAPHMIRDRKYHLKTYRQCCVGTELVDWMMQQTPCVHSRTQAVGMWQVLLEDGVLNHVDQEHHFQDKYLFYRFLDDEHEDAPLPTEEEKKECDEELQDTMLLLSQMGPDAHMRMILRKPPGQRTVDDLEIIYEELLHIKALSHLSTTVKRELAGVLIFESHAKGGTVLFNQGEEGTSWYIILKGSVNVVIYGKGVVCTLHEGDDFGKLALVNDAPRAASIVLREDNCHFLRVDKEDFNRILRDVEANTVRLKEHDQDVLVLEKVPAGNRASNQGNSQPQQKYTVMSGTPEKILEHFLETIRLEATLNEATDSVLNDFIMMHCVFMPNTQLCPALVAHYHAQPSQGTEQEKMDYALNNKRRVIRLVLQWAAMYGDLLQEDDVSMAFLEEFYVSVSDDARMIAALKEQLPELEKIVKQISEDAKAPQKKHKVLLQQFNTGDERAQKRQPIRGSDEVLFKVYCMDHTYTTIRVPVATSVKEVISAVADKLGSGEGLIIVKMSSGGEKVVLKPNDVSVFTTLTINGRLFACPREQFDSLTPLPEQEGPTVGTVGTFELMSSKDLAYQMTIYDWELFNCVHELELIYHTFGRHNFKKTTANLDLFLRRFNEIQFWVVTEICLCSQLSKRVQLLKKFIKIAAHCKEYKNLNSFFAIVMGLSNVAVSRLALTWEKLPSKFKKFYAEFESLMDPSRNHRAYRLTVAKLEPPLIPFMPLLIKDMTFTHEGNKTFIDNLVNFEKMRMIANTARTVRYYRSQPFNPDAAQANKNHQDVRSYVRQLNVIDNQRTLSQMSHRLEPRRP
# [10] = target: Rap guanine nucleotide exchange factor 4 (Homo sapiens) (UniProt Q8WZA2); test: Confirmatory qHTS for antagonist of cAMP-regulated guanine nucleotide exchange factor 4 (EPAC2) (AID 1645885); settings: EPAC2 Rap1B-BODIPY-GDP exchange fluorescence, biochemical; further: potency means the concentration at half of the fitted maximal effect; nearly all actives have a fitted effect of over 25% in size
# [11] = NCATS anti-infectives library activity on HEK293 viability as a counter-qHTS vs the C. elegans viability qHTS (AID 1745854);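 further: HEK293 cells exposed to compounds for 24 hr before the viability read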
# Summary of the method: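 Compounds were acoustically plated (several concentrations, 1:5, final up to 41.7 uM), then 1500 HEK293 cells added per well and incubated 24 hr at 37C, 5% CO2. CellTiter-Glo was added and luminescence read after 10 min.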
# [12] = target: Catechol O-methyltransferase (Homo sapiens) (UniProt P21964); test: Confirmatory Screen for Target Class Profiling of Small Molecule Inhibitors of Methyltransferases (AID 1745852; calls by dose curve; further: potency means the concentration at half of the fitted maximal effect); settings: MTase-Glo luminescence, SAH detection, recombinant enzyme; measured here: COMT max response; stronger effect = lower value
# Chain of Catechol O-methyltransferase (Homo sapiens) (P21964 whole entry, looked up): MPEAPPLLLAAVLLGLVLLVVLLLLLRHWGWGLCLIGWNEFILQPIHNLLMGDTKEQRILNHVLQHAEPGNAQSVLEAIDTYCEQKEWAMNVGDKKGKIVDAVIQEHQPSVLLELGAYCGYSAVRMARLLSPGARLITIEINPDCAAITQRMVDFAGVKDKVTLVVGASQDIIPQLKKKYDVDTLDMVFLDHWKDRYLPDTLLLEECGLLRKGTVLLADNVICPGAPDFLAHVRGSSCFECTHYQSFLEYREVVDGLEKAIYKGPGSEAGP
# [13] = target: Guanidinoacetate N-methyltransferase (Homo sapiens) (UniProt Q14353); test: as above; settings: MTase-Glo luminescence, SAH detection, recombinant enzyme; activity change, negative = inhibition: at 57.3 µM (top of the series) unless noted
# [14] = target: Nicotinamide N-methyltransferase (Homo sapiens) (UniProt P40261); test: as above; settings: MTase-Glo luminescence, SAH detection, recombinant enzyme; measured here: NNMT max response; stronger effect = lower value
# Chain of Nicotinamide N-methyltransferase (Homo sapiens) (P40261 whole entry, looked up): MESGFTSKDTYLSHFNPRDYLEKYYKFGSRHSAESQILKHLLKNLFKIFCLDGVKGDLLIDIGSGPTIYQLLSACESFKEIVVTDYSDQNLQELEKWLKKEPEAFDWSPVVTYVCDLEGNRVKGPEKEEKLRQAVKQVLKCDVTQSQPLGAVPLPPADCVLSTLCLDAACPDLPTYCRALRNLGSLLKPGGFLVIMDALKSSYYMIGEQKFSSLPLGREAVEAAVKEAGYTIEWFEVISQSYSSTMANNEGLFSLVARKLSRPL
# [15] = target: Phenylethanolamine N-methyltransferase (Homo sapiens) (UniProt P11086); test: as above; settings: MTase-Glo luminescence, SAH detection, recombinant enzyme; measured here: PNMT max response; stronger effect = lower value
# Chain of Phenylethanolamine N-methyltransferase (Homo sapiens) (P11086 whole entry, looked up): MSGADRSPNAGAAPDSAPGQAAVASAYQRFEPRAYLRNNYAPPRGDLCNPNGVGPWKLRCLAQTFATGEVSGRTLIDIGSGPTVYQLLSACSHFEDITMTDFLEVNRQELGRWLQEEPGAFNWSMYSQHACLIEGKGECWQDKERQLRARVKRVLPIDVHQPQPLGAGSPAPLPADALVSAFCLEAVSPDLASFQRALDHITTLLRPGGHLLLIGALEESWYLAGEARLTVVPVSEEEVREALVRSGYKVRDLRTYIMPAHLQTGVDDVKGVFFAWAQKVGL
# [16] = target: Rap guanine nucleotide exchange factor 3 (Homo sapiens) (UniProt O95398); test: Confirmatory qHTS for antagonist of cAMP-regulated guanine nucleotide exchange factor 3 (EPAC1) (AID 1645880); settings: EPAC1 Rap1B-BODIPY-GDP exchange, fluorescence; further: potency means the concentration at half of the fitted maximal effect; nearly all actives have a fitted effect of over 55% in size
# Summary of the method: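 Nucleotide exchange uses 100 nM EPAC1, 250 nM RAP1B-BODIPY-GDP and 50 uM GDP, with compounds in a concentration-titration series. After 5 min at room temperature, fluorescence (480 nm ex/540 nm em) is read every 5 min for 30 min. Data are normalized to control ATA and DMSO.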
# [17] = target: Rap guanine nucleotide exchange factor 3 (Homo sapiens) (UniProt O95398); test: Counterscreen qHTS for antagonist of cAMP-regulated guanine nucleotide exchange factor 3 (EPAC1) (AID 1645888);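 further: fluorescence loss as bound BODIPY-GDP is released from Rap1B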
# Summary of the method: (§1)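 Measured: fluorescence of BODIPY-GDP bound to Rap1B, which falls as exchange proceeds. Conditions include 50 uM competing GDP, 5 and 30 min reads, and a later cAMP challenge for antagonist detection.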
# [18] = target: Rap guanine nucleotide exchange factor 3 (Homo sapiens) (UniProt O95398); test: Counterscreen qHTS for agonist of cAMP-regulated guanine nucleotide exchange factor 3 (EPAC1) (AID 1645889); further: nearly all actives have a fitted effect of over 40% in size
# Summary of the method: as §1
structure (smiles),measurement,setting,value
O=C1CCC[C@@H]2[C@H]3CCC[N+]4([O-])CCC[C@@H](CN12)[C@@H]34 (some centres not stated),Potency,[1],inactive
same,Potency,[2],inactive
same,Potency,[3],inactive
same,Potency,[4],inactive
same,Potency,[5],inactive
same,Potency,[6],inactive
COC(=O)C1=C(C)NC(C)=C(C(=O)OCCN2CCN(C(c3ccccc3)c3ccccc3)CC2)C1c1cccc([N+](=O)[O-])c1 (configuration not stated),Potency,[2],9.34 µM (active)
same,Potency,[7],inactive
same,Potency,[3],inactive
CC(C)(O)CCc1ccc(OCc2cc(-c3cccc(OC(F)F)c3)c3ncccc3c2)cc1,Potency,[1],20.9 µM (active)
same,Potency,[7],inactive
same,Potency,[3],inactive
same,Potency,[4],13.5 µM (active)
same,Potency,[5],inactive
same,Potency,[6],inactive
O=C(O)[C@H](Cc1c[nH]c2ccccc12)N1C(=O)c2ccccc2C1=O,Potency,[1],inactive
same,Potency,[7],inactive
same,Potency,[3],inactive
CCCCCN(CCC12CC3CC(CC(C3)C1)C2)C(=O)NCCCc1ccncc1,Potency,[2],16.3 µM (active)
same,Potency,[7],inactive
same,Potency,[3],inactive
same,Potency,[4],inactive
same,Potency,[6],inactive
CS(=O)(=O)N1CCN(Cc2cc3nc(-c4cccc5[nH]ncc45)nc(N4CCOCC4)c3s2)CC1,Potency,[7],inactive
same,Potency,[3],inactive
same,Potency,[4],inactive
same,Potency,[5],inactive
same,Potency,[6],inactive
CC(C)(C)c1cnc(CSc2cnc(NC(=O)C3CCNCC3)s2)o1,Potency,[1],0.209 µM (active)
same,Potency,[2],0.148 µM (active)
same,Potency,[3],inactive
COc1c(N2C[C@@H]3CCCN[C@H]3C2)c(F)cc2c(=O)c(C(=O)O)cn(C3CC3)c12,Potency,[1],inactive
same,Potency,[2],inactive
same,Potency,[3],18 µM (active)
O=c1[nH]nc(Sc2ncc([N+](=O)[O-])s2)n1-c1ccc2c(c1)OCCO2,Potency,[1],7.42 µM (active)
same,Potency,[2],7.42 µM (active)
same,Potency,[3],inactive
Cn1c2ccccc2c2c3c(c4c5ccccc5n(CCC#N)c4c21)CNC3=O,Potency,[7],inactive
same,Potency,[4],inactive
same,Potency,[6],inactive
CCOc1ccccc1OCCNC(C)Cc1ccc(OC)c(S(N)(=O)=O)c1 (configuration not stated),Potency,[1],inactive
same,Potency,[2],inactive
same,Potency,[3],inactive
same,Potency,[4],inactive
same,Potency,[5],inactive
same,Potency,[6],inactive
Cc1c(Cn2c(C)nc3c(C(=O)O)cc(N4CCOCC4)cc32)cccc1C(F)(F)F,Potency,[7],inactive
same,Potency,[3],inactive
same,Potency,[4],inactive
same,Potency,[6],inactive
Clc1cccc(-n2nnnc2NCc2ccccc2Oc2ccccn2)c1Cl,Potency,[3],inactive
same,Potency,[4],inactive
same,Potency,[5],inactive
same,Potency,[6],inactive
Cc1cc(N2CCOCC2)cc2[nH]c(-c3c(NC[C@@H](O)c4cccc(Cl)c4)cc[nH]c3=O)nc12,Potency,[1],1.66 µM (active)
same,Potency,[2],2.35 µM (active)
same,Potency,[4],inactive
same,Potency,[5],1.68 µM (active)
same,Potency,[6],inactive
CC(C)(C)NC(=O)[C@H]1CN(Cc2cccnc2)CCN1C[C@@H](O)C[C@@H](Cc1ccccc1)C(=O)N[C@H]1c2ccccc2C[C@H]1O,outcome,[8],inactive
same,outcome,[9],inactive
same,Potency,[10],44.1 µM (active)
Clc1ccc2ncc(-c3cccc(NC4CNC4)n3)n2c1,Potency,[1],inactive
same,Potency,[2],inactive
same,Potency,[7],inactive
same,Potency,[4],inactive
same,Potency,[5],inactive
same,Potency,[6],inactive
COc1ccc(-n2nc(C(N)=O)c3c2C(=O)N(c2ccc(N4CCCCC4=O)cc2)CC3)cc1,Potency,[1],inactive
same,Potency,[11],inactive
same,Potency,[7],inactive
same,Potency,[3],inactive
same,Potency,[4],inactive
same,Potency,[5],inactive
same,Potency,[6],inactive
C=CC(=O)N1CCC[C@@H](n2nc(-c3ccc(Oc4ccccc4)cc3)c3c(N)ncnc32)C1,Potency,[7],inactive
same,Potency,[3],inactive
same,Potency,[4],inactive
same,Potency,[6],inactive
COC(=O)Nc1ccc(-c2nc(N3CCOCC3)c3cnn(C4CCN(Cc5cccnc5)CC4)c3n2)cc1,Potency,[1],0.833 µM (active)
same,Potency,[2],0.662 µM (active)
same,Potency,[7],inactive
same,Potency,[4],inactive
same,Potency,[5],inactive
same,Potency,[6],inactive
O=C(O)Cn1nnc(-c2cc(N3CCC(Oc4cc(F)ccc4Br)CC3)no2)n1,Potency,[1],inactive
same,Potency,[7],inactive
same,Potency,[4],inactive
same,Potency,[5],inactive
same,Potency,[6],inactive
COC(=O)C[C@](O)(CCCC(C)(C)O)C(=O)O[C@@H]1C(OC)=C[C@]23CCCN2CCc2cc4c(cc2[C@H]13)OCO4,Potency,[7],inactive
same,Potency,[3],inactive
Cc1c(C)n(Cc2ccc(-c3ccccc3C(=O)O)cc2)c2ccc(C(=O)N[C@@H](C)c3ccc([N+](=O)[O-])cc3)cc12,activity,[12],-7.34%
same,"activity change, negative = inhibition",[13],-10.2%
same,activity,[14],-14.9%
same,activity,[15],-11.9%
same,Potency,[7],inactive
same,Potency,[3],9.04 µM (active)
same,Potency,[4],inactive
same,Potency,[5],inactive
same,Potency,[6],inactive
CCc1cc2c(cc1N1CCC(N3CCOCC3)CC1)C(C)(C)c1[nH]c3cc(C#N)ccc3c1C2=O,Potency,[2],1.42 µM (active)
same,Potency,[7],inactive
same,Potency,[3],inactive
same,Potency,[4],inactive
same,Potency,[5],inactive
same,Potency,[6],inactive
CCCNC(=O)Nc1ccc(Oc2ncnc3cc(OC)c(OC)cc23)cc1Cl,Potency,[7],inactive
same,Potency,[3],inactive
same,Potency,[4],inactive
same,Potency,[5],inactive
same,Potency,[6],inactive
CC(C)c1ccccc1Cc1cc(C(=O)Nc2ccc(S(=O)(=O)c3ccccc3C(C)(C)C)cc2)c(O)c(O)c1O,Potency,[1],13.2 µM (active)
same,Potency,[7],inactive
CC(=O)OCC(=O)[C@@]1(O)[C@H](C)C[C@H]2[C@@H]3C=C(C)C4=Cc5c(cnn5-c5ccccc5)C[C@]4(C)[C@@H]3[C@@H](O)C[C@@]21C,Potency,[2],0.0132 µM (active)
same,Potency,[7],inactive
same,Potency,[3],inactive
CC(=O)Nc1sc2c(c1-c1nc3ccccc3s1)CNC2,Potency,[1],2.9 µM (active)
same,Potency,[2],2.9 µM (active)
same,Potency,[7],3.6 µM (active)
same,Potency,[4],inactive
same,Potency,[5],inactive
same,Potency,[6],inactive
Cc1coc2c1C(=O)C(=O)c1c-2ccc2c1CCCC2(C)C,Potency,[1],inactive
same,Potency,[16],53.6 µM (active)
same,outcome,[8],inactive
same,outcome,[9],inactive
same,Potency,[10],30.1 µM (active)
same,outcome,[17],inactive
same,outcome,[18],inactive
same,activity,[12],-26.5%
same,Potency,[13],24.1 µM (active)
same,activity,[14],-48.9%
same,activity,[15],-37.9%
same,Potency,[11],inactive
same,Potency,[7],inactive
same,Potency,[5],1.34 µM (active)
same,Potency,[6],inactive
Cn1c2cc(S(C)=O)sc2c2cnn(Cc3cccc(N)c3)c(=O)c21 (configuration not stated),Potency,[7],inactive
same,Potency,[3],inactive
COc1cccc2nc(-c3cccs3)nc(NN3C(=O)C=C(C)C3=O)c12,Potency,[1],0.372 µM (active)
same,Potency,[2],0.263 µM (active)
same,Potency,[7],inactive
same,Potency,[5],inactive
same,Potency,[6],inactive
CC(C)c1noc(N2CCC(COc3ccc(-c4ccc(S(C)(=O)=O)cc4)nc3)CC2)n1,Potency,[7],inactive
same,Potency,[3],inactive
same,Potency,[4],inactive
same,Potency,[5],inactive
same,Potency,[6],inactive
CC(O)C1C(=O)N2C(C(=O)O)=C(SC3CNC(C(=O)N(C)C)C3)C(C)C12 (configuration not stated),Potency,[1],inactive
same,Potency,[2],inactive
same,Potency,[3],inactive
same,Potency,[4],inactive
same,Potency,[5],inactive
same,Potency,[6],inactive
COc1cccc(Nc2c(C(N)=O)cnc3c(C)cc(S(=O)(=O)c4cccc(C(=O)N(C)C)c4)cc23)c1,Potency,[7],inactive
same,Potency,[3],inactive
same,Potency,[4],inactive
same,Potency,[5],inactive
same,Potency,[6],inactive
COc1ccc(CC2SC(=O)NC2=O)cc1C(=O)NCc1ccc(C(F)(F)F)cc1 (configuration not stated),Potency,[7],inactive
